Data taken from PubChem BioAssay (NCI).
The panel holds about 79,000 compounds, 15% with a hit somewhere; the sample as a whole holds those more often. Cut-off read from the data, not from the text of the source: active = growth inhibition above about 70%; inactive = the rest.

How the values were obtained:
[1] = NCI Yeast Anticancer Drug Screen. Data for the rad50 strain (AID 155);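 note: 0% = growth of vehicle-only cultures of the same strain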; conditions: S. cerevisiae rad50 strain growth inhibition; at 50.0 µM; hits give high values
Outline: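 DNA repair mutant yeast, compound exposure, growth read-out; inhibition is taken relative to vehicle.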

[2] = NCI Yeast Anticancer Drug Screen. Data for the mec2-1 strain (AID 157); conditions: S. cerevisiae mec2-1 strain, at 50.0 µM, hits give high values
Outline: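 Compounds were applied to mec2-1 yeast cells. Their growth was then compared with that of vehicle-treated cultures to give growth inhibition.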

[3] = NCI Yeast Anticancer Drug Screen. Data for the mlh1 rad18 strain (AID 175); conditions: S. cerevisiae mlh1 rad18 strain growth inhibition; at 50.0 µM; hits give high values
Outline: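 A repair-deficient yeast strain is exposed to test compound, and growth is scored relative to vehicle-treated controls.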

Measured: growth inhibition

O=C1Nc2ccccc2/C1=N/N=C/c1cc(Cl)cc(Cl)c1O
inactive: [1] 32.7% | [2] 9.4% | [3] 20.1%

Cc1ccc(S(=O)(=O)NCN2C(=O)c3ccccc3C2=O)cc1
inactive: [1] -3.75% | [2] -3.85% | [3] 1.55%

COc1ccc(COC(=O)N=[N+]=[N-])cc1
inactive: [1] 19.1% | [2] 3.85% | [3] 13.4%

CCCCOc1cc(C(=O)NCCN(CC)CC)c2ccccc2n1
inactive: [1] -2.1% | [2] -9.6% | [3] 1.9%

COc1cc(/C=N/NC(=O)c2ccncc2)cc(OC)c1OC
inactive: [1] -14.2% | [2] -48.5% | [3] -16.5%

COC(=O)C/C(=C/C=C1/C(=O)ON=C1C)c1c(C)[nH]oc1=O
inactive: [1] -10.9% | [2] -29.9% | [3] -16.9%

O=C(O)C1=C(C2CCCCC2)C(=O)c2ccccc21
inactive: [1] 7.75% | [2] -15.8% | [3] 20.9%

NC(CCC(=O)OCc1ccccc1)C(=O)OCc1ccccc1 (stereo not drawn)
inactive: [1] -0.95% | [2] -14.3% | [3] 9.25%

N#CCC(=O)OCCCCOC(=O)CC#N
inactive: [1] -8.3% | [2] -22.3% | [3] 15.4%

CC(=O)CC1CCCC(CC(C)=O)N1C (stereo not drawn)
inactive: [1] -9.3% | [2] -19.2% | [3] 0.2%

C=CCNC(=O)C(O)C(O)C(=O)NCC=C (stereo not drawn)
inactive: [1] -25.1% | [2] -32.5% | [3] -21.2%
